Consider 56 molecules from PMC4336329 (PLoS ONE, 2015).

Hit rate of the full screen: of about 310,000 compounds, about 2,200 (0.71%) showed an effect of 50% or more. The effect is printed as a negative number. For the sample, strong results were picked, then their nearest neighbours and some compounds at random.

Chain of human ether-à-go-go-related gene (hERG) potassium channel (Q12809 whole entry, looked up): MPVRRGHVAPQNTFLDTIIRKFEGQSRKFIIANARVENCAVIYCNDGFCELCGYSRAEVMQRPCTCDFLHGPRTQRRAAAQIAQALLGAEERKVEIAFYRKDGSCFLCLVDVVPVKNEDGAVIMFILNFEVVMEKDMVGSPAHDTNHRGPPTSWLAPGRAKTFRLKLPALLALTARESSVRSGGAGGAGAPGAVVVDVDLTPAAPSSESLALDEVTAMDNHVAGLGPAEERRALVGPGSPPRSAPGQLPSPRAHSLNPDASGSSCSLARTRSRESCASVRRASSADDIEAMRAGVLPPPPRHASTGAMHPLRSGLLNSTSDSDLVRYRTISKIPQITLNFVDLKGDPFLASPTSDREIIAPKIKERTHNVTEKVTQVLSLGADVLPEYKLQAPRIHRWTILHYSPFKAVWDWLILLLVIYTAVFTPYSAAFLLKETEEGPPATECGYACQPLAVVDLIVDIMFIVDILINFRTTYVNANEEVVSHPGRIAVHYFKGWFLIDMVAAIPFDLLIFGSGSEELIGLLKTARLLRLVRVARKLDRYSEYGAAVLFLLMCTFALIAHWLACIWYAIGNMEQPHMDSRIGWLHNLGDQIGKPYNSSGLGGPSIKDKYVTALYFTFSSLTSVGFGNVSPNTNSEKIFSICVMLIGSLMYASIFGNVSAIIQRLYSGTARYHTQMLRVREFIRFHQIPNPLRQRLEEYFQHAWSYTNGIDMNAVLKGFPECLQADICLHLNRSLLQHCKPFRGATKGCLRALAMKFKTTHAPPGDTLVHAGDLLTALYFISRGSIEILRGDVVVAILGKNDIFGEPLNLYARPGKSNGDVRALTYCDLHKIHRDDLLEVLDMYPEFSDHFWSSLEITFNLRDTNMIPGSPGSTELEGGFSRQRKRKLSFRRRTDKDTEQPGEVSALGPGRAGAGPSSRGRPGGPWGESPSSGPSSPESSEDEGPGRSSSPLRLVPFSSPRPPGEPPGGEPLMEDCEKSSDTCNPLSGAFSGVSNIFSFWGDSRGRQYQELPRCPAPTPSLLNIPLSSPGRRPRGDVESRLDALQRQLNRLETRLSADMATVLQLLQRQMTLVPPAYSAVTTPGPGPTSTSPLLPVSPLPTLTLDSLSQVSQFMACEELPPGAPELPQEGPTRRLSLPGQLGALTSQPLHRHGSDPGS

This experiment addresses human ether-à-go-go-related gene (hERG) potassium channel (human, UniProt Q12809). As to the kind of experiment: primary screen, population patch clamp on CHO cells stably expressing hERG; higher = less effect of the substance.
Turning to `Cc1cc(C(=O)Nc2ccc(C(=O)O)cc2)c(-c2ccccc2)o1`, the “hERG current change (%, negative = inhibition) at 1uM” value amounted to -3.53%. Under `COc1ccc(/C=C(/NC(=O)c2ccccc2)C(=O)N2CCCC2)cc1` stands 6.1%; under `O=C(Cc1ccccc1[N+](=O)[O-])NCCc1ccc(F)cc1`, 11.3%; under `Cc1ccc(-n2c(-c3ccccc3)c[n+]3c2CCc2ccccc2-3)c(C)c1.[Br-]`, -82.5%. Under `CCn1c(NC(=O)C(C)C)c2ccccc2nc1=O` stands 2.18%. Under `Cc1ccccc1NC(=O)c1cccc2c1C(=O)N(C1CCCCC1)C2` stands 15%.

For `O=C1C2CCCCN2C(=O)N1CCCCN1CCN(c2ccc(F)cc2)CC1` (centres unmarked), the “hERG current change (%, negative = inhibition) at 1uM” value turned out to be -7.05%.

As for `CCCCN1CNC(=S)N(c2cc(C)ccc2C)C1`, the “hERG current change (%, negative = inhibition) at 1uM” value is reported as 7.21%. Under `CC(C)CN1C2CCCC1CC(NC(=O)c1ccc([N+](=O)[O-])cc1)C2` (centres unmarked) stands -70.1%. For `COc1ccc(NC(=O)C(=O)NCCN2CCN(C(=O)c3ccc(C)cc3)CC2)cc1`, the “hERG current change (%, negative = inhibition) at 1uM” value is reported as -28.6%.

Take `O=C(NCC1CCN(C(=O)c2cccc([N+](=O)[O-])c2)CC1)c1cccc([N+](=O)[O-])c1`: the “hERG current change (%, negative = inhibition) at 1uM” value is given as -5.98%. For `CC(Oc1cc2oc(=O)c3c(c2cc1Cl)CCC3)C(=O)NCCCN1CCOCC1` (centres unmarked) the value was 13.3%.

As to `O=C(CN1CCCCCC1)Nc1ccc([N+](=O)[O-])cc1Br`, the “hERG current change (%, negative = inhibition) at 1uM” value is on record as 10.1%.

Turning to `O=C(O)C1CCCN1C(=O)NC1CCCCC1` (centres unmarked), the “hERG current change (%, negative = inhibition) at 1uM” value is 17.1%. For `Cc1cc(Br)cc2c1N(C)C(=O)C2(c1ccc(O)cc1)c1ccc(O)cc1` the value was 12%. Under `Oc1c(Br)cc(/C=N/n2c(-c3ccccc3)n[nH]c2=S)c(Br)c1O` stands 17.1%; under `COCCCn1c(=N)c(C(=O)NCc2ccc3c(c2)OCO3)cc2c(=O)n3ccccc3nc21`, -87.4%; under `COc1ccccc1/C=C/CN1CCC(Oc2cc(C(=O)NC3CC3)ccc2OC)CC1`, -78.3%.

For the molecule `COCCNC(=S)NC1CC2CCCC(C1)N2Cc1cccs1` (centres unmarked), the “hERG current change (%, negative = inhibition) at 1uM” value stood at -1.25%. Regarding `CCN1CCN(C(=O)C2CCN(Cc3nc(-c4cccc(Cl)c4)oc3C)CC2)CC1`, the “hERG current change (%, negative = inhibition) at 1uM” value was -21%. `COc1cccc(OCC(O)CN2CCc3ccccc3C2)c1.Cl` (centres unmarked): the “hERG current change (%, negative = inhibition) at 1uM” value is reported as -57.6%. With `CCOC(=O)C1CCN(C2CCN(C(=O)c3oc4c(F)cccc4c3C)CC2)CC1`, the “hERG current change (%, negative = inhibition) at 1uM” value was -67%. On to `CCOc1ccc(NC(C)=O)cc1[N+](=O)[O-]`, for which the “hERG current change (%, negative = inhibition) at 1uM” value is recorded as 5.43%.

Turning to `CCCCC(c1nnnn1C1CCCC1)N1CCN(C2CCCC2)CC1.Cl` (centres unmarked), the “hERG current change (%, negative = inhibition) at 1uM” value is -82%. Under `CC(=O)c1ccc(Nc2cc(C)nc3ccc(C)cc23)cc1` stands -53.2%; under `Cc1cccc(OCC(=O)N2CCN(C(=O)c3ccc([N+](=O)[O-])cc3)CC2)c1`, -38.8%. Under `CCCCC(=O)Nc1ccc2c(c1)nc(CN1CCN(C(=O)OCC)CC1)n2C` stands 13.1%; under `COc1cccc(CC2(CO)CCCN(Cc3ccc(C)s3)C2)c1` (centres unmarked), -10.6%; under `CCCCCn1c(=NC(=O)c2cccnc2)c(C#N)cc2c(=O)n3cccc(C)c3nc21`, -5.66%. For `COc1ccccc1N1CCN(C(=O)CCN2C(=O)c3cccc4cccc(c34)C2=O)CC1` the value was 9.15%; for `Cc1ccc(S(=O)(=O)N(CC(=O)NCc2cccnc2)C2CCCCC2)cc1`, -30.3%.

On to `CC(C)=CCN1CCC(n2nccc2NC(=O)c2ccccc2Cl)CC1`, for which the “hERG current change (%, negative = inhibition) at 1uM” value is -43%. Take `CCOCCn1c(=O)c2c(nc3n2CC(C)CN3CCc2ccccc2)n(C)c1=O` (centres unmarked): the “hERG current change (%, negative = inhibition) at 1uM” value is given as -58.9%. For `Cc1nc2c(C)cccn2c1/C(O)=C1\C(=O)C(=O)N(CCN(C)C)C1c1ccco1` (centres unmarked) the value was 11.2%. As for `CCOc1ccc(NS(=O)(=O)c2ccc(SC)cc2)cc1`, the “hERG current change (%, negative = inhibition) at 1uM” value amounted to 0.548%. With `CCCOc1ccc(C2=CSC3=NCCN23)cc1Cl`, the “hERG current change (%, negative = inhibition) at 1uM” value is recorded as -23.5%. Take `O=C(O)CN1C(=O)/C(=C/c2ccsc2)SC1=S`: the “hERG current change (%, negative = inhibition) at 1uM” value is given as 12%. For `O=C(O)CN(Cc1ccco1)S(=O)(=O)c1ccc(F)cc1` the value was 11.9%; for `CN(C)CCN=Cc1c(O)n(Cc2ccccc2)c(=O)c2ccccc12`, -6.8%. As to `Cc1cc(C(=O)N2CCN(c3ccc([N+](=O)[O-])cc3)CC2)no1`, the “hERG current change (%, negative = inhibition) at 1uM” value is recorded as -36%.

Regarding `COc1cccc2c1OCC(CN1CCN(Cc3ccccc3F)C(CCO)C1)=C2` (centres unmarked), the “hERG current change (%, negative = inhibition) at 1uM” value is given as 12%. For `CCN(CC(=O)NCc1ccc(F)cc1)C(=O)CN1CCN(c2cc(Cl)ccc2C)CC1` the value was -68.2%; for `COc1ccc(Cn2cc3c(-c4ccc(F)cc4)nnc-3c3cc(OC)c(OC)cc32)cc1`, -75.6%. On to `O=C(CCCN1CCC(NC(=O)c2ccccc2)CC1)c1ccc(Cl)cc1`, for which the “hERG current change (%, negative = inhibition) at 1uM” value is -59.5%.

Regarding `CN(C)CCCn1c(N)c(C#N)c2nc(C#N)c(C#N)nc21`, the “hERG current change (%, negative = inhibition) at 1uM” value is recorded as 11.4%. For `CCOC(=O)c1nn(-c2ccccc2C)c2nc(CC(C)C)c(C#N)c(=O)n12`, the “hERG current change (%, negative = inhibition) at 1uM” value is listed as 15.8%.

With `COc1ccc(S(=O)(=O)N2CCC(C(=O)NCCc3ccccc3)CC2)cc1`, the “hERG current change (%, negative = inhibition) at 1uM” value was determined as 9.96%. For `CN(C)C(=S)Nc1ccc(Br)cc1Cl` the value was 7.39%; for `CC(C)CN(C(=O)COC(=O)C12CC3CC(CC(O)(C3)C1)C2)C1CCS(=O)(=O)C1` (centres unmarked), 18.7%; for `Cc1ccc(-c2nnc3n2N=C(c2ccc(Br)cc2)CS3)cc1`, 4.56%. For `CC(=O)Nc1ccc(OS(=O)(=O)c2cc(Cl)ccc2C)cc1` the value was 13.6%; for `CCOC(=O)C1=C(CSc2nncn2C)NC(=O)NC1c1cc(OCC)ccc1OCC` (centres unmarked), 5.34%. With `c1ccc(CSc2ccc3nnc(-c4ccccn4)n3n2)cc1`, the “hERG current change (%, negative = inhibition) at 1uM” value is reported as -26.6%.

For `COC(=O)c1[nH]c2ccc(Br)cc2c1NC(=O)CN1CCCCC1CCO` (centres unmarked), the “hERG current change (%, negative = inhibition) at 1uM” value is reported as 5.4%. With `C=CCN1N=C(c2ccc(Cl)s2)CSC1=O`, the “hERG current change (%, negative = inhibition) at 1uM” value stood at 22.3%. Under `N#Cc1cccc(Nc2c3c(nc4ccccc24)CCC3)c1` stands -18%.
